HP1b binding inh – HTS for Inhibitors of HP1-beta Chromodomain Interactions with Methylated Histone Tails. hit rate 0.56% among 390,000. AlphaScreen HP1-beta / biotin-H3K9me3 peptide binding. Potency, µM (titrated, usually from 114 µM), most hits filed as inhibitors. Chromobox protein homolog 1 (Homo sapiens), P83916; further: nearly all actives have a fitted effect of over 70% in size
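HP1-beta protein (50 nM final) preincubated 30 min at room temperature with biotinylated H3(1-18)K9me3 peptide (50 nM) in PBS pH 7.4, 0.01% Tween-20, then compound added for 30 min. AlphaScreen streptavidin donor/nickel chelate acceptor beads (10 ug/mL final), 30 min dark, luminescence read.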
PLK1 PBD inh – qHTS for Inhibitors of PLK1-PDB (polo-like kinase 1 - polo-box domain): Primary Screen; Plk1 PBD binding of FITC phosphopeptide, fluorescence polarization; hit rate 2.8% among 360,000; Serine/threonine-protein kinase PLK1 (Homo sapiens), P53350; AID 720504, 2013; Potency, µM, most hits filed as inhibitors; further: series mostly up to about 57 µM; nearly all actives have a fitted effect of over 65% in size
12-LOX inh – Primary qHTS assay for inhibitors of human arachidonate 12S-lipoxygenase (ALOX12): Round 2; Potency, µM (top dose mostly 108 µM), actives largely listed as inhibitors; purified 12hLO, xylenol orange hydroperoxide absorbance; hit rate 1.1% among 580,000; Polyunsaturated fatty acid lipoxygenase ALOX12 (Homo sapiens), P18054
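Hydroperoxide product was detected by ferrous iron/xylenol orange as the 573 to 405 nm absorbance ratio. Arachidonic acid at 40 uM (final) was turned over for 30 min at room temperature by 150 nM human 12hLO, pH 7.0 Hepes buffer, after 15 min compound preincubation.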
G9a inh – qHTS Assay for Inhibitors of Histone Lysine Methyltransferase G9a. Histone-lysine N-methyltransferase EHMT2 (Homo sapiens), Q96KQ7. G9a H3K9 monomethylation, AlphaScreen, 2 h. Potency, µM (doses to about 102 µM), usual class: inhibitors. hit rate 8.8% among 350,000. AID 504332, 2011; further: nearly all actives have a fitted effect of over 75% in size
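Signal arises when biotinylated H3K9 peptide, once monomethylated, bridges streptavidin donor and antibody-captured acceptor beads. Enzyme at 20 nM was preincubated 15 min with test compounds; peptide 500 nM and SAM 20 uM then reacted for 2 h.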
JMJD2A Tudor – qHTS Assay for Inhibitors of JMJD2A-Tudor Domain; AID 504339, 2011; hit rate 4.4% among 390,000; AlphaScreen JMJD2A-Tudor / H3K4me3 peptide binding; Potency, µM (highest dose often 114 µM), usual class: inhibitors; Lysine-specific demethylase 4A (Homo sapiens), O75164; further: nearly all actives have a fitted effect of over 50% in size
BAZ2B block – qHTS Assay for Inhibitors of BAZ2B; Bromodomain adjacent to zinc finger domain protein 2B (Homo sapiens), Q9UIF8; AlphaScreen BAZ2B-H3K14Ac peptide displacement; Potency, µM (doses to about 114 µM), usual class: inhibitors; hit rate 4.4% among 360,000; further: nearly all actives have a fitted effect of over 60% in size
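In this displacement format the biotinylated H3(5-23) peptide acetylated at Lys14 serves as ligand at 50 nM, with BAZ2B at 50 nM in PBS pH 7.4 containing 0.01% Tween-20. Donor and acceptor beads are 10 ug/mL final.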
Of the large screens only hits and unclear results are named; the others gave an inactive call; ! = a repeat was not active. This is a sample that favours compounds with a hit; in the whole collection about 9% have one here. The call rests on the fitted dose curve; in most records, active means well fitted curve in the direction sought with a large enough effect; inconclusive means small, poorly fitted or top-dose-only effect, or another doubt; inactive means no such curve, though single readings can be large; an effect the other way counts as inactive or inconclusive.

Cc1cc(NC(=O)Cn2nnc3sc4c(c3c2=O)CCC(C(C)(C)C)C4)no1 (stereo not drawn)	JMJD2A Tudor inconclusive
CCC(=O)c1ccc(OCC(=O)OCC(=O)c2cc(C)n(CC3CCCO3)c2C)cc1 (stereo not drawn)	G9a inh inconclusive, BAZ2B block inconclusive
CCn1c2ccc(C)cc2c2n[nH]c(=S)nc21	PLK1 PBD inh inconclusive, 12-LOX inh inconclusive, G9a inh 7.1µM
Cc1ccc(CNC(=O)c2c(-c3cccc(Br)c3)noc2C)o1	none (no result: PLK1 PBD inh)
O=C(O)CC(C(=O)OCC1CCCO1)N1CCOCC1 (stereo not drawn)	12-LOX inh inconclusive
Cc1ccc2nc(NNC(=O)c3ccc(S(=O)(=O)N4CCc5ccccc5C4)cc3)sc2c1	12-LOX inh inconclusive, JMJD2A Tudor inconclusive, BAZ2B block 4.5µM
CCC1CCCCN1C(=O)CNCC1CCCO1 (stereo not drawn)	12-LOX inh inconclusive, G9a inh 17.8µM
O=C(COC(=O)C12CC3CC(CC(O)(C3)C1)C2)NC(=O)NCc1ccco1	none
COc1cccc(NC(=O)CSc2nc3c([nH]c4ccccc43)c(=O)n2-c2cc(C)cc(C)c2)c1	none (no result: PLK1 PBD inh)
COc1ccccc1C1c2ccc3ccccc3c2Oc2ncn(CCN(C)C)c(=N)c21 (stereo not drawn)	G9a inh inconclusive, JMJD2A Tudor inconclusive
CCn1cc(C(=O)OCC(=O)Nc2c(C)cccc2C)c(=O)c2ccc(C)nc21	12-LOX inh inconclusive, G9a inh 44.7µM
O=C(NCc1cccnc1)C(=O)NC1CCCCC1	none
CCOC(=O)CC1C(=O)NCCN1c1nc2ccc(C)cn2c(=O)c1/C=C1\SC(=S)N(CC(C)C)C1=O (stereo not drawn)	G9a inh inconclusive, BAZ2B block 79µM (no result: 12-LOX inh)
Cn1c(SCC(=O)c2ccccc2)nnc1-c1ccncc1	none
O=C1NC[C@H](CCCCN2C[C@H](Cc3ccc(O)cc3)N(CC3CCCCC3)C(=O)C2=O)N(Cc2ccccc2)C1=O	12-LOX inh inconclusive (no result: HP1b binding inh, G9a inh, JMJD2A Tudor, BAZ2B block)
COc1cccc(Nc2ccccc2C(=O)O)c1	G9a inh 40µM, BAZ2B block inconclusive
Cc1nc2scc(C)n2c(=O)c1S(=O)(=O)Nc1ccc(N2CCN(C(=O)C(C)C)CC2)cc1	JMJD2A Tudor 40µM!
O=C(C1CCN(c2nnc(-n3cccc3)s2)CC1)N1CCN(Cc2ccc3c(c2)OCO3)CC1	G9a inh inconclusive, BAZ2B block inconclusive
CSc1nsc(SC)c1C(=O)Nc1ccc(C(C)(C)C)cc1	none
O=C(CSc1nnc(Nc2ccccc2F)s1)Nc1cccc(S(=O)(=O)N2CCCCC2)c1	G9a inh 3.16µM, JMJD2A Tudor inconclusive
CC(C)OC(=O)c1cn(-c2ccccc2)nc1-c1ccco1	PLK1 PBD inh inconclusive, G9a inh 7.9µM
O=[N+]([O-])c1cccnc1N1CCN(c2ccccc2F)CC1	HP1b binding inh inconclusive, G9a inh inconclusive, JMJD2A Tudor 50µM, BAZ2B block inconclusive
O=C(O)CCCCCN1C(=O)/C(=C\c2ccc(-c3ccc(Cl)cc3)o2)SC1=S	HP1b binding inh 40µM, 12-LOX inh inconclusive, G9a inh inconclusive, JMJD2A Tudor 32µM, BAZ2B block inconclusive
O=C1CN(c2ccccc2Cl)C(=O)CN1c1ccccc1Cl	none
CCOC(=O)/C=C1/N(C)c2ccccc2C1(C)C	none
Cc1cccc(OCC(O)CN2CCCN(c3ccc(C(F)(F)F)cn3)CC2)c1 (stereo not drawn)	12-LOX inh 13µM (no result: HP1b binding inh, PLK1 PBD inh, G9a inh, JMJD2A Tudor, BAZ2B block)
Cc1ccc(-c2n[nH]c(=S)n2/N=C/c2ccc(C)s2)cc1	12-LOX inh 16µM, JMJD2A Tudor inconclusive
CCc1cccc(NC(=O)c2sc3nc4n(c(=O)c3c2C)CCC4)c1	none
COc1ccc(CCNc2ccc(C)cc2)cc1	HP1b binding inh inconclusive, G9a inh inconclusive, JMJD2A Tudor 40µM, BAZ2B block inconclusive

Screening results: PubChem, National Center for Advancing Translational Sciences (NCATS)
